“And” between values parts separate entries of the source, which are not always exact repeats. Equal entries are not always repeated. About 2,000 (36%) of roughly 5,500 compounds were called active. Not shown: some 18% with an inconclusive outcome. No stated cut-off is given here; in the data, active means normalized growth mostly below about 0.91 (no sharp cut-off); inconclusive means no clear call, values can overlap the other calls; inactive means mostly above about 0.92. Some of the results follow. Where a structure was tested more than once in an assay, its records may differ in their call.
Assay: chemical genetic growth profiling, strain panel (AID 1159580);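 further: tested at 20 µM; growth read once vehicle control cultures reached saturation at 30 °C; 1 = growth at the plate median or of vehicle wells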
Conditions: growth OD

Measured: normalized growth

O=C1CCc2cc(OCCCCc3nnnn3C3CCCCC3)ccc2N1
1.01 (inactive) and 0.0868 (active): S. cerevisiae deletion strains, locus YMR263W, strain SAP30, stronger effect = lower value
inactive: S. cerevisiae deletion strains, locus YKL009W, strain mrt4, stronger effect = lower value 1 | S. cerevisiae deletion strains, locus YKL068W, stronger effect = lower value 1 | S. cerevisiae deletion strains, locus YKL085W, strain MDH1 (second series), stronger effect = lower value 1.01 | S. cerevisiae deletion strains, locus YKL085W, strain MDH1, stronger effect = lower value 1.01 | S. cerevisiae deletion strains, locus YKL160W, strain elf1, stronger effect = lower value 0.987 | S. cerevisiae deletion strains, locus YKL190W, strain CNB1, stronger effect = lower value 1.01 | S. cerevisiae deletion strains, locus YKR001C, strain vps1, stronger effect = lower value 0.993 | S. cerevisiae deletion strains, locus YKR026C, strain gcn3, stronger effect = lower value 0.979 | S. cerevisiae deletion strains, locus YKR091W, strain srl3, stronger effect = lower value 0.99 | S. cerevisiae deletion strains, locus YLL001W, strain dnm1, stronger effect = lower value 0.984 | S. cerevisiae deletion strains, locus YLL026W, stronger effect = lower value 0.993 | S. cerevisiae deletion strains, locus YLL041C, strain sdh2, stronger effect = lower value 0.991 | S. cerevisiae deletion strains, locus YLR027C, strain aat2, stronger effect = lower value 0.978 | S. cerevisiae deletion strains, locus YLR039C, strain RIC1, stronger effect = lower value 0.972 | S. cerevisiae deletion strains, locus YLR058C, strain SHM2, stronger effect = lower value 1.01 | S. cerevisiae deletion strains, locus YLR102C, strain apc9, stronger effect = lower value 0.999 | S. cerevisiae deletion strains, locus YLR113W, strain HOG1, stronger effect = lower value 0.983 | S. cerevisiae deletion strains, locus YLR221C, strain rsa3, stronger effect = lower value 0.984 | S. cerevisiae deletion strains, locus YLR258W, strain gsy2, stronger effect = lower value 0.986 | S. cerevisiae deletion strains, locus YLR262C, strain YPT6 (second series), stronger effect = lower value 0.876 | S. cerevisiae deletion strains, locus YLR262C, strain YPT6, stronger effect = lower value 0.998 | S. cerevisiae deletion strains, locus YLR268W, strain sec22, stronger effect = lower value 0.999 | S. cerevisiae deletion strains, locus YLR320W, strain mms22, stronger effect = lower value 0.976 | S. cerevisiae deletion strains, locus YLR330W, strain CHS5, stronger effect = lower value 1.01 | S. cerevisiae deletion strains, locus YLR342W, strain FKS1 (second series), stronger effect = lower value 0.987 | S. cerevisiae deletion strains, locus YLR342W, strain FKS1, stronger effect = lower value 0.985 | S. cerevisiae deletion strains, locus YLR357W, strain rsc2, stronger effect = lower value 0.956 | S. cerevisiae deletion strains, locus YLR370C, strain arc18, stronger effect = lower value 0.99 | S. cerevisiae deletion strains, locus YLR371W, strain rom2, stronger effect = lower value 0.995 | S. cerevisiae deletion strains, locus YLR384C, strain iki3, stronger effect = lower value 0.972 | S. cerevisiae deletion strains, locus YLR418C, strain cdc73, stronger effect = lower value 1 | S. cerevisiae deletion strains, locus YML016C, strain PPZ1, stronger effect = lower value 1.01 | S. cerevisiae deletion strains, locus YML032C, strain rad52, stronger effect = lower value 1.02 | S. cerevisiae deletion strains, locus YML120C, strain ndi1, stronger effect = lower value 0.994 | S. cerevisiae deletion strains, locus YML124C, strain tub3, stronger effect = lower value 0.992 | S. cerevisiae deletion strains, locus YMR058W, strain fet3, stronger effect = lower value 1 | S. cerevisiae deletion strains, locus YMR078C, strain ctf18, stronger effect = lower value 0.998 | S. cerevisiae deletion strains, locus YMR125W, strain sto1, stronger effect = lower value 0.999 | S. cerevisiae deletion strains, locus YMR129W, stronger effect = lower value 0.985 | S. cerevisiae deletion strains, locus YMR205C, strain PFK2, stronger effect = lower value 0.989 | S. cerevisiae deletion strains, locus YMR223W, strain ubp8, stronger effect = lower value 0.991 | S. cerevisiae deletion strains, locus YMR231W, strain pep5, stronger effect = lower value 0.996 | S. cerevisiae deletion strains, locus YMR307W, strain GAS1, stronger effect = lower value 0.946 and 0.993 | S. cerevisiae deletion strains, locus YNL067W, strain RPL9B, stronger effect = lower value 1.03 | S. cerevisiae deletion strains, locus YNL071W, strain lat1, stronger effect = lower value 1 | S. cerevisiae deletion strains, locus YNL128W, strain TEP1, stronger effect = lower value 1.01 | S. cerevisiae deletion strains, locus YNL153C, strain GIM3, stronger effect = lower value 1.01 | S. cerevisiae deletion strains, locus YNL175C, strain NOP13, stronger effect = lower value 1.03 | S. cerevisiae deletion strains, locus YNL183C, strain NPR1, stronger effect = lower value 0.966 | S. cerevisiae deletion strains, locus YNL197C, strain WHI3, stronger effect = lower value 1.01 | S. cerevisiae deletion strains, locus YNL209W, strain ssb2, stronger effect = lower value 0.998 | S. cerevisiae deletion strains, locus YNL224C, strain SQS1, stronger effect = lower value 1 | S. cerevisiae deletion strains, locus YNL233W, strain BNI4, stronger effect = lower value 1.01 | S. cerevisiae deletion strains, locus YNL248C, strain rpa49, stronger effect = lower value 0.999 | S. cerevisiae deletion strains, locus YNL250W, strain rad50, stronger effect = lower value 0.992 | S. cerevisiae deletion strains, locus YNL271C, strain bni1, stronger effect = lower value 1 | S. cerevisiae deletion strains, locus YNL298W, strain CLA4, stronger effect = lower value 1 | S. cerevisiae deletion strains, locus YNL307C, strain MCK1, stronger effect = lower value 0.982 | S. cerevisiae deletion strains, locus YNL322C, strain KRE1 (second series), stronger effect = lower value 0.988 | S. cerevisiae deletion strains, locus YNL322C, strain KRE1, stronger effect = lower value 1.01 | S. cerevisiae deletion strains, locus YNR049C, strain mso1, stronger effect = lower value 0.998 | S. cerevisiae deletion strains, locus YNR052C, strain pop2, stronger effect = lower value 1 | S. cerevisiae deletion strains, locus YOL006C, strain TOP1, stronger effect = lower value 1.01 | S. cerevisiae deletion strains, locus YOL012C, strain htz1 1.15 | S. cerevisiae deletion strains, locus YOL147C, strain pex11, stronger effect = lower value 0.991 | S. cerevisiae deletion strains, locus YOR001W, strain rrp6, stronger effect = lower value 0.992 | S. cerevisiae deletion strains, locus YOR061W, strain CKA2, stronger effect = lower value 1 | S. cerevisiae deletion strains, locus YOR069W, strain VPS5, stronger effect = lower value 1 | S. cerevisiae deletion strains, locus YOR070C, strain gyp1, stronger effect = lower value 0.995 | S. cerevisiae deletion strains, locus YOR080W, strain dia2, stronger effect = lower value 0.984 | S. cerevisiae deletion strains, locus YOR083W, strain WHI5 (second series), stronger effect = lower value 0.993 | S. cerevisiae deletion strains, locus YOR083W, strain WHI5, stronger effect = lower value 0.987 | S. cerevisiae deletion strains, locus YOR106W, strain vam3, stronger effect = lower value 0.977 | S. cerevisiae deletion strains, locus YOR136W, strain idh2, stronger effect = lower value 0.983 | S. cerevisiae deletion strains, locus YOR144C, strain elg1, stronger effect = lower value 0.995 | S. cerevisiae deletion strains, locus YOR184W, strain ser1, stronger effect = lower value 1.02 | S. cerevisiae deletion strains, locus YOR231W, strain MKK1, stronger effect = lower value 0.974 | S. cerevisiae deletion strains, locus YOR265W, strain rbl2, stronger effect = lower value 0.987 | S. cerevisiae deletion strains, locus YOR270C, strain vph1, stronger effect = lower value 0.991 | S. cerevisiae deletion strains, locus YOR290C, strain snf2, stronger effect = lower value 1 | S. cerevisiae deletion strains, locus YOR316C, strain cot1, stronger effect = lower value 1 | S. cerevisiae deletion strains, locus YPL051W, strain arl3, stronger effect = lower value 0.983 | S. cerevisiae deletion strains, locus YPL055C, strain LGE1, stronger effect = lower value 1.06 | S. cerevisiae deletion strains, locus YPL078C, strain atp4, stronger effect = lower value 0.977 | S. cerevisiae deletion strains, locus YPL106C, strain sse1, stronger effect = lower value 1.01 | S. cerevisiae deletion strains, locus YPL240C, strain hsp82, stronger effect = lower value 0.982 | S. cerevisiae deletion strains, locus YPL241C, strain CIN2, stronger effect = lower value 1 | S. cerevisiae deletion strains, locus YPL256C, strain CLN2, stronger effect = lower value 0.985 | S. cerevisiae deletion strains, locus YPR119W, strain clb2, stronger effect = lower value 0.998 | S. cerevisiae deletion strains, locus YPR141C, strain kar3, stronger effect = lower value 1 | S. cerevisiae deletion strains, locus YPR163C, strain tif3, stronger effect = lower value 0.978 | S. cerevisiae deletion strains, locus YPR167C, strain met16, stronger effect = lower value 0.996 | S. cerevisiae deletion strains, strain wtn01, stronger effect = lower value 1.01 | S. cerevisiae strains, strain wild type, stronger effect = lower value 1.01

— PubChem BioAssay AID1159580 (chemical genetic matrix, 2015)
